Bioassay records from PubChem BioAssay.
Only some compounds are listed: those with a hit (about 3.5% of all), similar ones and a draw of the others.
MITF inh – blocks human microphthalmia-associated transcription factor; inhibition, % at 2.6 µM; AlphaScreen MITF homodimerization, bead proximity signal; 650,000 compounds, 0.91% hits; O75030; in the data active means inhibition above about 50%;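 further: 0% = vehicle wells with protein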
GPR151 activ – activates the human receptor GPR151. Q8TDV0. PathHunter beta-arrestin GPR151 cells, luminescence. activation, % at 11.2 µM. 650,000 compounds, 1% hits; in the data active means activation above about 4.9%;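 further: 0% = median of compound wells and 100% = cells with positive control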
Target sequence (Q8TDV0 whole entry, looked up): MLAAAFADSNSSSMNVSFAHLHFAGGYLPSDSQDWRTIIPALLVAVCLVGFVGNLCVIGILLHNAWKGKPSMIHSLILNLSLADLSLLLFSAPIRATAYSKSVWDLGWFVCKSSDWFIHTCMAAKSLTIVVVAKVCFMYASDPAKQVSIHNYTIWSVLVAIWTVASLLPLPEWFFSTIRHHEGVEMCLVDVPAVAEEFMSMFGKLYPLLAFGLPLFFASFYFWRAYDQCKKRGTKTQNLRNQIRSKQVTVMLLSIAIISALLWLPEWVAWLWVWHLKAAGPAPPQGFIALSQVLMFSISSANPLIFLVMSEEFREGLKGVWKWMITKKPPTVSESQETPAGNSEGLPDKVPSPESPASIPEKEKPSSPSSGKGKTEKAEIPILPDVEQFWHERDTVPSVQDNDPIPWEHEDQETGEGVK
TEAD-YAP inh – TEAD-YAP interaction inhibition; HEK-TIYL cells, TEAD-Gal4/YAP UAS-luciferase luminescence; inhibition, % at 9.12 µM; 640,000 compounds, 1.4% hits; AID 1259422; in the data active means inhibition above about 32%;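 further: 0% = median of test compound wells and 100% = reference inhibitor wells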
FBW7 act – human FBW7 E3 ligase activation, primary screen | normalized activity (activation), % at 26.1 µM | AlphaScreen FBW7–phospho-cyclin E peptide binding, activator screen | AID 1259310 | 650,000 compounds, 0.13% hits | Q969H0; in the data active means normalized activity above about 1.9%;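 further: purified mutant Fbw7 with reduced substrate affinity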
GPR151 conf act – confirmation of human GPR151 activators; shares compounds with GPR151 activ; GPR151 PathHunter beta-arrestin cells, luminescence, 90 min; % of EA-reagent control over plate median; activation, % at 11.2 µM; 6,700 tested, under 10 active;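 active means mean percent activation across replicates above the confirmation screen cutoff of 4.91%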
GPR119 ag – GPR119 activation, counter-screen for GPR151 activators | GPR119 PathHunter beta-arrestin cells, luminescence, 90 min; 0 = compound-well median, 100 = enzyme-acceptor control | shares compounds with GPR151 activ | activation, % at 11.2 µM | 6,700 compounds, 0.3% hits;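 active means mean percent activation in the counterscreen above 29.09%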;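 further: counterscreen on off-target GPR119 to flag nonselective hits from the GPR151 activator screen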
* hit, by the source's call; x = not tested or not shown; ! = not active in a repeat.

SMILES | MITF inh | GPR151 activ | TEAD-YAP inh | FBW7 act | GPR151 conf act | GPR119 ag
COC(=O)c1ccc(NC(=S)NCCO)cc1 | 13 | 6.3* | -3 | 0 | 1 | 3
CC(=O)N1CCOc2cc(S(=O)(=O)N3CCN(C)CC3)c(Cl)cc21 | 9 | 5.1* | -3 | 0 | 1 | 6
COc1ccc(C(=O)CC2(O)C(=O)N(C(C)C)c3ccccc32)cc1 (stereo unspecified) | -17 | 12* | -4 | 0 | 0 | -9
CC(=O)c1ccc(NC(=O)CSc2ccc3nnc(-c4ccc(C)cc4)n3n2)cc1 | 12 | 5.8* | 6 | 0 | -1 | 8
Cc1cc(C)nc(NS(=O)(=O)c2ccc(NC(=O)c3cccc(Cl)c3)cc2)n1 | 7 | 1 | 3 | 0 | x | x
Cc1cccc(C)c1NC(=O)c1cc2ccccc2oc1=O | 4 | 6.0* | 6 | 1 | 0 | 0
COC(=O)c1c(NC(=O)CSc2nnc3cc(C)c4ccccc4n23)sc2c1CCCC2 | -8 | 0 | -6 | 0 | x | x
COc1ccc(/C=C(\NC(=O)c2ccc(C)c(C)c2)C(=O)N2CC3CC(C2)c2cccc(=O)n2C3)c(OC)c1 (stereo unspecified) | 10 | 0 | -9 | 0 | x | x
CCOc1ccccc1/C=N\NC(=O)c1cccnc1 | 14 | 0 | 6 | 0 | x | x
COc1cccc(CN2CCN(C(=O)c3cc(Br)cs3)CC2)c1 | -2 | 5.8* | -2 | 0 | 1 | 11
CCCC(=O)NC(c1ccc(OC)c(OC)c1)c1cc([N+](=O)[O-])c2cccnc2c1O (stereo unspecified) | 45 | 0 | 17 | 0 | x | x
Brc1ccc(-n2cc(-c3ccccc3)c3c(N4CCN(c5ccccc5)CC4)ncnc32)cc1 | 7 | 0 | 3 | 0 | x | x
O=C1N[C@@H](Cc2cnc[nH]2)C(=O)N2CCN(C(=O)NC3CCCCC3)C[C@H]12 | -8 | 0 | 9 | 0 | x | x
C=CCNC(=O)c1cc(I)ccc1NC(=O)c1cccnc1 | 3 | 5.7* | 3 | 0 | -1 | -9
O=C(O)CN1C(=O)/C(=C/c2ccc(SCc3ccco3)o2)SC1=S | 40 | 1 | 2 | -1 | x | x
CCNS(=O)(=O)c1ccc(Cl)c(OC)c1 | -5 | 8.0* | -6 | 0 | 0 | 0
COc1ccc(-c2nc3ccc(C(=O)NC4CCCCCCC4)cc3nc2-c2ccc(OC)cc2)cc1 | -7 | 0 | 2 | 0 | x | x
O=C(NC(=S)Nc1ccc([N+](=O)[O-])cc1O)c1ccc(F)cc1 | -6 | 0 | -80 | 0 | x | x
Cc1ccc2c(c1)-c1c(ssc1=S)C(C)(C)N2C(=O)c1ccccc1Cl | 29 | 6.2* | -4 | -1 | 0 | 24
Cc1ccc(Cl)cc1Nc1ncc(F)c(Nc2cc(Cl)ccc2C)n1 | 18 | 0 | -7 | 0 | x | x
CCC(Nc1nc2nonc2nc1NCCOC)c1ccc(F)cc1 (stereo unspecified) | 1 | -2 | 10 | 0 | x | x
CCn1c(Cc2ccccc2)nnc1SCC(=O)N1CCCCC1 | 7 | 6.3* | 2 | 0 | 0 | 4
COc1ccc(/C=C/C(=O)Nc2nc3c(s2)C(=O)CC(C)(C)C3)cc1 | 6 | 5.4* | 0 | 0 | 0 | 1
CCOc1c(Br)cc(C2C(C(=O)N3CCOCC3)=C(C)NC3=C2C(=O)CCC3)cc1OC (stereo unspecified) | -1 | 6.2* | 4 | 0 | 0 | -1
COC(=O)C(NC(=O)C(Cc1c[nH]c2ccccc12)NC(=O)C(Cc1ccccc1)NC(=O)OC(C)(C)C)C(C)C (stereo unspecified) | -4 | -2 | 6 | 0 | x | x
SMILES | MITF inh | GPR151 activ | TEAD-YAP inh | FBW7 act | GPR151 conf act | GPR119 ag
CC(=O)Nc1ccc(Nc2c(-c3ccc4c(c3)OCC(=O)N4)c(=O)c2=O)cc1 | -6 | 8.7* | 4 | 0 | 0 | -1
O=C(Nc1ccc2oc(-c3ccccc3F)nc2c1)c1cc2ccccc2oc1=O | 21 | 1 | -2 | 0 | x | x
OC(COCc1ccccc1)Cn1cnc2ccccc21 (stereo unspecified) | 1 | 2 | -5 | 0 | x | x
COc1cc(SC)ccc1C(=O)Nc1ccc2c(c1)OC(C)(C)O2 | -10 | 5.2* | -54 | 0 | 0 | -1
COc1ccc(S(=O)(=O)N2CCCN(Cc3ccccc3)CC2)cc1 | 17 | -1 | 4 | 0 | x | x
COC(=O)COc1ccc(S(=O)(=O)Nc2ccc(NC(C)=O)cc2)cc1C | 6 | 6.2* | 2 | 0 | 1 | -10
Clc1ccc(OCc2nn3cc(-c4ccccc4)c4c3n2CCCC4)c(Cl)c1 | -4 | -1 | -4 | 0 | x | x
FC(F)(F)c1cc(-c2ccccc2)n(-c2cc(N3CCCCC3)ncn2)n1 | 3 | 5.4* | 0 | 0 | 0 | -8
CCOCCn1cnc2sc(C(=O)Nc3ccccc3OC)c(C)c2c1=O | 15 | -1 | 14 | 0 | x | x
O=[N+]([O-])c1ccc(-c2nsc3c(N4CCN(Cc5cccnc5)CC4)ncnc23)cc1 | 13 | 0 | -14 | 0 | x | x
Brc1cccc(CNCc2ccncc2)c1 | 4 | 13* | 12 | 0 | 1 | -5
O=C(NC1CC1)c1cc(=O)[nH]c2ccc(Br)cc12 | 3 | 6.2* | -15 | 0 | 0 | 20
CC(=O)C(Sc1nnc(Nc2ccc(C(C)C)cc2)s1)C(C)=O | 9 | 6.0* | -33 | 0 | 0 | -4
O=C(Cn1c(=O)[nH]n(-c2ccccc2)c1=O)N1CCOCC1 | 9 | -2 | 1 | 0 | x | x
CC1=C(C(=O)NC(C)C)C2(CCCCC2)OC1=O | -6 | 7.3* | -4 | 0 | 1 | -7
CCN(CC)CC(=O)Nc1cccc(OC)c1 | 1 | 3 | -1 | 0 | x | x
CCOC(=O)c1sc(N)c(C#N)c1CSc1nnc(-c2ccco2)o1 | 6 | 0 | -12 | 0 | x | x
Cc1c(Cl)cccc1N1CC(c2nc3ccccc3[nH]2)CC1=O (stereo unspecified) | -2 | 5.6* | 8 | 0 | 0 | 3
CN1C(=O)C(O)(CC(=O)c2cccnc2)c2ccccc21 (stereo unspecified) | 18 | 14* | 9 | 0 | -1 | -13
CC(=O)Nc1ccc(C(C(F)(F)F)(C(F)(F)F)C(F)(F)F)cc1[N+](=O)[O-] | 3 | 5.0* | -8 | 0 | 0 | -5
Cc1nn(C(C)C)c(C)c1CN1CCN(C2CCN(C(C)C)CC2)C(CCO)C1 (stereo unspecified) | 4 | 2 | 14 | 0 | x | x
CCOC(=O)c1cccc(NC(=O)n2ncc3cc(Cl)ccc32)c1 | 2 | 5.6* | 85* | 0 | 0 | -3
Cc1cc(C)nc(NC(=O)Cc2ccc(F)cc2)n1 | -1 | 13* | -6 | 0 | 0 | -3
CCOC(=O)COc1ccc(S(=O)(=O)Nc2ccc(Br)cc2)cc1 | -2 | 3 | 4 | 0 | x | x
